Results published in PubChem BioAssay AID1053118 (Broad Institute, 2014).
Results with a measured potency or affinity are listed apart. The source made the active and inactive calls.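 Rule for the calls: active = fitted half-maximal concentration for ATP signal loss at most twice the top valid dose; inconclusive = flat curve between -70 and -30%, or an invalid fit; inactive = flat within ±30%, wrong direction, or potency past limit.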

Experiment: HepG2 cell cytotoxicity, dose response, cytotoxicity control, cherry-picks, set 5 (AID 1053118)
Details: HepG2 viability, ATP luminescence, 72 h; series mostly up to 26 µM
With COc1ncccc1C(=O)NC1CCCc2c1cnn2-c1ccc(C)c(C)c1 (stereo not given) the outcome was “inactive”. In the case of O=C(CCNS(=O)(=O)c1cccc2nonc12)NC1CCCc2ccccc21 (stereo not given), the outcome was “inactive”. In the case of COc1cccc(-c2ccc3c(c2)[C@H]2[C@H](CCN2S(=O)(=O)c2cccc(OC)c2)[C@H](CO)N3)c1, the outcome was “inactive”. With Cn1cnc(S(=O)(=O)N2CCN(c3ccccc3)CC2)c1 the outcome was “inactive”. In the case of Cc1ccc(S(=O)(=O)N2CC[C@H]3[C@H](CO)Nc4ccc(-c5cccc(C(=O)N(C)C)c5)cc4[C@H]32)cc1, the outcome was “inactive”. For COCC(C)n1c(SCc2nc(N)nc(Nc3ccccc3C)n2)nc2ccccc2c1=O (stereo not given), the outcome was “inactive”. For CC(NC(=O)CSc1ccc(S(=O)(=O)N2CCOCC2)cn1)c1ccc(Cl)cc1Cl (stereo not given), the outcome was “inactive”. In the case of CC(C)(C)[S@@](=O)N1Cc2cc(C(=O)NCc3ccccc3F)nc(-c3cccc(-c4cncnc4)c3)c2[C@H]1CCO, the outcome was “inactive”. For C[C@@H]1CN([C@H](C)CO)C(=O)c2cc(NC(=O)CCCN(C)C)ccc2O[C@@H]1CN(C)Cc1ccc(-c2ccccc2)cc1, the outcome was “inactive”. In the case of CCCCOc1ccc(C(C)NC(=O)C2CCCN(S(=O)(=O)CCC)C2)cc1 (stereo not given), the outcome was “inactive”. For Cc1oc2ccc(O)cc2c1C(=O)c1ccc(Br)cc1, the outcome was “inactive”. In the case of COC(=O)C[C@H]1CC[C@@H]2[C@@H](COc3ccc(NC(=O)Cc4cccs4)cc3C(=O)N2C)O1, the outcome was “inactive”. For C[C@H](O)C#Cc1ccc2c(c1)O[C@H](CN(C)C)[C@@H](C)CN([C@@H](C)CO)S2(=O)=O, the outcome was “inactive”. With COC(=O)C[C@@H]1CC[C@H]2[C@H](COc3ccc(NC(=O)Cc4cccs4)cc3C(=O)N2C)O1 the outcome was “inactive”. With CC(C)Cc1nnc(NC(=O)CSc2nc(N)cc(=O)[nH]2)s1 the outcome was “inactive”. In the case of CCN(Cc1ccncc1)C(=O)c1ccc2c(c1)S(=O)(=O)c1ccccc1C2=O, the outcome was “inactive”. With C[C@@H]1CN([C@@H](C)CO)C(=O)c2cc(NC(=O)CCCN(C)C)ccc2O[C@H]1CN(C)Cc1ccc(-c2ccccc2)cc1 the outcome was “inactive”. With C=CCC[C@H](Cc1ccc(F)cc1)C(=O)OC[C@H](Cc1c[nH]c2ccccc12)NC(=O)[C@@H](CC=C)CC(=O)N[C@@H](CO)Cc1ccccc1 the outcome was “inactive”. With c1ccc2[nH]c(SCc3cn4cccnc4n3)nc2c1 the outcome was “inactive”. With COc1ccccc1CNc1nc(NCc2cnc(C)cn2)c2sccc2n1 the outcome was “inactive”. With CN(C)C(=O)c1ccc(-c2ccc3c(c2)[C@@H]2[C@@H](CCN2C(=O)c2ccc(F)cc2)[C@@H](CO)N3C)cc1 the outcome was “inactive”. In the case of COC(=O)C[C@H]1CC[C@@H]2[C@H](COc3ccc(NC(=O)Cc4cccs4)cc3C(=O)N2C)O1, the outcome was “inactive”. In the case of COC(=O)c1c(NC(=O)CN2CCN(c3ccccc3Cl)CC2)sc(C)c1C, the outcome was “inactive”. For CN1c2ccc(-c3ccccc3)cc2[C@H]2[C@H](CCN2C(=O)CN2CCOCC2)[C@@H]1CO, the outcome was “inactive”. In the case of N#C[C@H]1[C@H](c2ccccc2C2=CCCCC2)[C@H](CO)N1S(=O)(=O)c1ccccc1, the outcome was “inactive”. For CC(=O)Nc1cccc(-c2ccnc3c2CC(C)(C(=O)Nc2cccc(C(F)(F)F)c2)O3)c1 (stereo not given), the outcome was “inactive”. With CCOc1cccc(C(=O)Nc2ccc(N(CC)CC)cc2)c1 the outcome was “inactive”. With N#C[C@@H]1[C@H](c2ccccc2C2=CCCCC2)[C@H](CO)N1S(=O)(=O)c1ccccc1 the outcome was “inactive”. In the case of C[C@@H]1CN([C@H](C)CO)C(=O)c2cc(NC(=O)C3CCCCC3)ccc2O[C@H]1CN(C)Cc1ccc(-c2ccccc2)cc1, the outcome was “inactive”. With COc1ccc(Cl)cc1NC(=O)CSc1nc(Nc2ccccc2)nc(N2CCOCC2)n1 the outcome was “inactive”. In the case of COC(=O)C[C@H]1CC[C@H]2[C@@H](COc3ccc(NC(=O)Cc4cccs4)cc3C(=O)N2C)O1, the outcome was “inactive”. In the case of C[C@@H]1CN([C@@H](C)CO)C(=O)c2cc(NC(=O)CCCN(C)C)ccc2O[C@@H]1CN(C)Cc1ccc(-c2ccccc2)cc1, the outcome was “inactive”. For C[C@H](CO)N1C[C@H](C)[C@H](CN(C)Cc2ccc(-c3ccccc3)cc2)Oc2ccc(NC(=O)C3CCCCC3)cc2C1=O, the outcome was “inactive”. With COC(=O)C[C@@H]1CC[C@@H]2[C@H](COc3ccc(NC(=O)Cc4cccs4)cc3C(=O)N2C)O1 the outcome was “inactive”. For CCC(C)(C)NC(=O)C(OC(=O)c1ccco1)c1ccccc1OC (stereo not given), the outcome was “inactive”.
